Screens as filed in PubChem.
Autofluor counter: counter-screen for toxin protease inhibitors: compound fluorescence. compound autofluorescence counterscreen, microsphere flow cytometry; stronger effect = higher value. fluorescence intensity (no concentration beside the values). actives 3.1% (n = 360,000); in the data active = fluorescence intensity above about 16000; inconclusive = no clear call, values can overlap the other calls
BoNT-A LC inh2: blocks Botulinum neurotoxin A light chain protease; multiplex microsphere protease substrate cleavage, flow cytometry; inhibition, % at 10 µM; actives 0.17% (n = 360,000); also: plate controls were buffer without enzyme for full effect and enzyme alone for no effect
BoNT F protease: BoNT F light chain protease inhibition | AID 588497 | inhibition, % at 10 µM | Multiplex microsphere protease cleavage assay, flow cytometry | actives 0.22% (n = 360,000); in the data active = inhibition above about 35%, passing the limit was not always enough; inconclusive = no clear call, values can overlap the other calls; also: plate controls were buffer without enzyme for full effect and enzyme alone for no effect
CCHF vOTU inh: blocks the CCHF virus ovarian tumor domain protease; CCHFV vOTU protease, Pep-AMC fluorescence; inhibition, % at 11.5 µM; actives 0.55% (n = 370,000); AID 651958; in the data active = inhibition above about 30%; also: 0% = vehicle wells with enzyme and 100% = no enzyme wells
3CLpro inhibitor: SARS-CoV 3CLpro protease inhibition | P0C6X7 | recombinant SARS-CoV 3CLpro, quenched FRET peptide cleavage | inhibition, % at 6 µM | actives 0.14% (n = 290,000) | AID 1706; in the data active = inhibition above about 12%
Anthrax LF inh2: inhibitors of Bacillus anthracis lethal factor protease; multiplex microsphere protease cleavage assay, LF; AID 588501; actives 0.12% (n = 360,000); inhibition, % at 10 µM; P15917; also: plate controls were buffer without enzyme for full effect and enzyme alone for no effect
Target sequence (P15917 whole entry, looked up): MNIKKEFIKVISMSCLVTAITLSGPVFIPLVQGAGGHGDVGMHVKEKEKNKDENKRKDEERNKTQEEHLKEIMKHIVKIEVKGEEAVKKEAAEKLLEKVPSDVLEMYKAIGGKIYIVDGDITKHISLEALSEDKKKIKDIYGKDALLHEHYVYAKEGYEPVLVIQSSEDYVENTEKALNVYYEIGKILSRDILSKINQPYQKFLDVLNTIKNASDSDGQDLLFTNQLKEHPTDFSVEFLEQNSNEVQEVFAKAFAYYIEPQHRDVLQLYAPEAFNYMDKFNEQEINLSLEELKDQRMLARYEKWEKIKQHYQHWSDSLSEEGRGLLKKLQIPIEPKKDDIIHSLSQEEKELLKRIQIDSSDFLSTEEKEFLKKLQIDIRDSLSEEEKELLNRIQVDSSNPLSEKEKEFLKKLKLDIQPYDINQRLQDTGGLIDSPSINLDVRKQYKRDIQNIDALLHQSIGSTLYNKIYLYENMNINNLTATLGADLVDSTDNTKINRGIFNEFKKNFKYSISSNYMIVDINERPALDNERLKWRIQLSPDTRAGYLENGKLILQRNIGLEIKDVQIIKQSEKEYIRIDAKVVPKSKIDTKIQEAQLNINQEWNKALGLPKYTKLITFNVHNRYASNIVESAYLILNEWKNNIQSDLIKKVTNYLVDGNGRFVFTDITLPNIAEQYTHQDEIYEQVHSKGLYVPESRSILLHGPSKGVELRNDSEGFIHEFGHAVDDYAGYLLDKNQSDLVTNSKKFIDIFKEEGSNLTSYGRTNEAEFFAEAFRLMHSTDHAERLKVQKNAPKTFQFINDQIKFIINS
The depositor's hits bear a star. Only some compounds are listed: those with a hit (about 3.9% of all), similar ones and a draw of the others. Rule as the data show it, unless noted: active = inhibition above about 30%; inconclusive = no clear call, values can overlap the other calls; inactive = below that.

`Cc1ccc(C)n1-c1ccc(-n2cnnn2)cc1` gave Autofluor counter 16233*, BoNT-A LC inh2 1, BoNT F protease 0, CCHF vOTU inh 10, 3CLpro inhibitor -5 and Anthrax LF inh2 0.
CCCOc1ccc(C(=O)N/N=C/c2ccc(-c3ccc(S(=O)(=O)Nc4ncccn4)cc3)o2)cc1 was read as Autofluor counter 22659*, BoNT-A LC inh2 inconclusive, BoNT F protease -9, CCHF vOTU inh 0, 3CLpro inhibitor 3 and Anthrax LF inh2 -1.
COc1ccc(OC)c(/C=N\Nc2nccs2)c1 was read as Autofluor counter 5954, BoNT-A LC inh2 1, BoNT F protease 5, CCHF vOTU inh 5 and Anthrax LF inh2 -6.
Screening Cc1ccccc1OCCCCCn1ccnc1 returned Autofluor counter 24874*, BoNT-A LC inh2 -2, BoNT F protease -4, CCHF vOTU inh 2, 3CLpro inhibitor -3 and Anthrax LF inh2 0.
`CC(OC(=O)Cn1[nH]c(=O)c2ccccc2c1=O)C(=O)Nc1ccc(Cl)cn1` (stereo not given) gave Autofluor counter 3918, BoNT-A LC inh2 0, BoNT F protease 4, CCHF vOTU inh -1 and Anthrax LF inh2 4.
`COc1nc(N(C#N)CC(N)=O)nc(N2CCCC2)n1` gave Autofluor counter 20491*, BoNT-A LC inh2 -2, BoNT F protease -3, CCHF vOTU inh 3, 3CLpro inhibitor 4 and Anthrax LF inh2 2.
For O=C(Cc1ccc(F)cc1)Nc1nccs1 the results were Autofluor counter 2990, BoNT-A LC inh2 1, BoNT F protease 42*, CCHF vOTU inh -2, 3CLpro inhibitor -1 and Anthrax LF inh2 15.
For COc1ccccc1OCC(=O)N/N=C1/SCC(=O)N1Cc1ccccc1 the results were Autofluor counter 22284*, BoNT-A LC inh2 2, BoNT F protease 2, CCHF vOTU inh 9, 3CLpro inhibitor 6 and Anthrax LF inh2 -1.
O=C(Nc1ccc2c(c1)oc1ccccc12)c1ccncc1 was read as Autofluor counter 16791*, BoNT-A LC inh2 -1, BoNT F protease -4, CCHF vOTU inh 2, 3CLpro inhibitor 1 and Anthrax LF inh2 -3.
`O=C(Nc1ccc(OC(F)(F)F)cc1)Nc1nc2ncccn2c1-c1ccc(C(F)(F)F)cc1` gave CCHF vOTU inh -17.
COc1ccc(CCNC(=O)C2CCCN(S(=O)(=O)c3ccc(F)cc3)C2)cc1OC (stereo not given) was read as Autofluor counter inconclusive, BoNT-A LC inh2 5, BoNT F protease 11, CCHF vOTU inh 9, 3CLpro inhibitor 2 and Anthrax LF inh2 -1.
For Cc1c(C(=O)N2CCN(CCc3ccccc3)CC2)oc2ccccc12 the results were Autofluor counter 24130*, BoNT-A LC inh2 0, BoNT F protease -4, CCHF vOTU inh 3, 3CLpro inhibitor 1 and Anthrax LF inh2 -3.
`Cc1nnc(NC(=O)CCSc2ccccc2)s1` gave Autofluor counter 16606*, BoNT-A LC inh2 0, BoNT F protease -1, CCHF vOTU inh 1, 3CLpro inhibitor -6 and Anthrax LF inh2 1.
Screening O=[N+]([O-])c1ccc(/C=N/NC2=NS(=O)(=O)c3ccccc32)cc1 returned Autofluor counter 2301, BoNT-A LC inh2 0, BoNT F protease 3, CCHF vOTU inh -7, 3CLpro inhibitor 1 and Anthrax LF inh2 0.
Screening COC(=O)c1cc(-c2ccc(-c3ccccc3)c(F)c2)c(=O)n2c1CCC2 returned CCHF vOTU inh -7.
CCC(=O)OCc1c(C(F)(F)F)nn(C)c1Sc1ccc(F)cc1 was read as Autofluor counter 8845, BoNT-A LC inh2 0, BoNT F protease -4, CCHF vOTU inh 11, 3CLpro inhibitor -1 and Anthrax LF inh2 -10.
COCCCn1c(N)c(C(=O)Nc2ccccc2)c2nc3ccccc3nc21 was read as Autofluor counter 3998, BoNT-A LC inh2 -4, BoNT F protease inconclusive, CCHF vOTU inh -6, 3CLpro inhibitor -1 and Anthrax LF inh2 2.
`N/C(=N\OC(=O)Cc1ccc(-c2ccccc2)cc1)c1cccc([N+](=O)[O-])c1` gave Autofluor counter 16257*, BoNT-A LC inh2 -1, BoNT F protease -4, CCHF vOTU inh 4, 3CLpro inhibitor 4 and Anthrax LF inh2 -4.
`COc1ccc(CCn2c(O)c(C=NCCN3CCCCC3)c(=O)[nH]c2=O)cc1OC` gave Autofluor counter 20570*, BoNT-A LC inh2 4, BoNT F protease 6, CCHF vOTU inh -3, 3CLpro inhibitor -5 and Anthrax LF inh2 2.
`COc1ccc(-c2cnn3c(N)c(S(=O)(=O)c4ccccc4)cnc23)cc1` gave Autofluor counter 20604*, BoNT-A LC inh2 -1, BoNT F protease -2, CCHF vOTU inh -1, 3CLpro inhibitor 1 and Anthrax LF inh2 -3.
`O=C(Nc1cc([N+](=O)[O-])ccc1N1CCCC1)c1ccccc1` gave Autofluor counter 4138, BoNT-A LC inh2 0, BoNT F protease -1, CCHF vOTU inh -5, 3CLpro inhibitor 5 and Anthrax LF inh2 -3.
Screening CC1CCN(S(=O)(=O)c2cccc(-c3nnc(-c4cccnc4)o3)c2)CC1 returned Autofluor counter 3713, BoNT-A LC inh2 0, BoNT F protease -2, CCHF vOTU inh -15, 3CLpro inhibitor 5 and Anthrax LF inh2 -4.
Screening Cc1ccc2nsnc2c1S(=O)(=O)N1CCOCC1 returned Autofluor counter 22875*, BoNT-A LC inh2 -2, BoNT F protease -3, CCHF vOTU inh -10, 3CLpro inhibitor -4 and Anthrax LF inh2 -4.
`Cc1ccccc1-c1nnnn1C1CCS(=O)(=O)C1` (stereo not given) gave Autofluor counter 2237, BoNT-A LC inh2 -1, BoNT F protease -6, CCHF vOTU inh -5, 3CLpro inhibitor 0 and Anthrax LF inh2 0.
Cc1ccc(N2C(=O)CC(n3nc(C)cc3C)C2=O)cc1 (stereo not given) was read as Autofluor counter 16252*, BoNT-A LC inh2 inconclusive, BoNT F protease -4, CCHF vOTU inh -18, 3CLpro inhibitor 3 and Anthrax LF inh2 0.
Screening O=C(NNC(=S)NCc1ccccc1)c1cccnc1 returned Autofluor counter 5709, BoNT-A LC inh2 2, BoNT F protease 2, CCHF vOTU inh 2, 3CLpro inhibitor 0 and Anthrax LF inh2 -1.
For CCOC(=O)CSc1nnc(-c2cc(OC)c(OC)c(OC)c2)o1 the results were Autofluor counter 4643, BoNT-A LC inh2 -2, BoNT F protease -9, CCHF vOTU inh -11, 3CLpro inhibitor 4 and Anthrax LF inh2 -2.
For Cc1cc(NC(=O)CSc2nc3ccsc3c(=O)n2Cc2ccccn2)n[nH]1 the results were Autofluor counter 16535*, BoNT-A LC inh2 0, BoNT F protease 1, CCHF vOTU inh 0, 3CLpro inhibitor 0 and Anthrax LF inh2 -4.
